Results on one sequence are retold here after article PMC7862700, “An all-to-all approach to the identification of sequence-specific readers for epigenetic DNA modifications on cytosine”.

Common to all, as to assay: DAPPL (digital affinity profiling via proximity ligation, sequencing); 10 mM Tris-HCl pH 7.5, 50 mM NaCl, 1 mM DTT, 4% glycerol, room temperature, 30 min; GST-TFs on glutathione beads, 16-mer random dsDNA library, 0.1% formaldehyde crosslink after washing; high values mean tight binding
Assay [1] deals with T1, FLI1 (Homo sapiens, UniProt Q01543 1-452).
T1 sequence: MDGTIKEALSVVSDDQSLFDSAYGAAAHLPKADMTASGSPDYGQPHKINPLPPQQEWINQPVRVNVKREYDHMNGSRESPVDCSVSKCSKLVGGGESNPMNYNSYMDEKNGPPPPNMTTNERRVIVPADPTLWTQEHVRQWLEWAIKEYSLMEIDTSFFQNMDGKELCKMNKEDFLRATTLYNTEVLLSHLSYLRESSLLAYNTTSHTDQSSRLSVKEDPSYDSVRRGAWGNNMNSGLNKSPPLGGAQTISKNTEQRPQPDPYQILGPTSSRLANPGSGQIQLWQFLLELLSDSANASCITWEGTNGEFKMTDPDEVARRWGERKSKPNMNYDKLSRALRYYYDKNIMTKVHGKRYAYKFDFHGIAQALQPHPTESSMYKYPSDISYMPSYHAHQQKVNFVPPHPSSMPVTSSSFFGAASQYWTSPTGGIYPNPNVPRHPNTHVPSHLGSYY
The note with it: protein: recombinant; tags: N-terminal GST; dsDNA, one strand shown. In outline:
(§1)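 Sequencing on an Illumina NextSeq500 followed washing, crosslinking with 0.1% formaldehyde, proximity ligation (BsaI/T4 ligase, 1 h, 37 °C) and PCR amplification of pools that had been incubated for 30 min at room temperature with 200 nmole of a random double-stranded 16-mer DNA library in Tris/NaCl/DTT/glycerol buffer. Each pool held DNA-barcoded human transcription factors, expressed in yeast as GST fusions and captured on glutathione beads, plus a tag-only sample. Binding signal is a hexamer's read frequency for a factor divided by its frequency in the tag-only sample.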

Assay [2] addresses T2, ELK1 (Homo sapiens, UniProt P19419 1-428).
T2 sequence: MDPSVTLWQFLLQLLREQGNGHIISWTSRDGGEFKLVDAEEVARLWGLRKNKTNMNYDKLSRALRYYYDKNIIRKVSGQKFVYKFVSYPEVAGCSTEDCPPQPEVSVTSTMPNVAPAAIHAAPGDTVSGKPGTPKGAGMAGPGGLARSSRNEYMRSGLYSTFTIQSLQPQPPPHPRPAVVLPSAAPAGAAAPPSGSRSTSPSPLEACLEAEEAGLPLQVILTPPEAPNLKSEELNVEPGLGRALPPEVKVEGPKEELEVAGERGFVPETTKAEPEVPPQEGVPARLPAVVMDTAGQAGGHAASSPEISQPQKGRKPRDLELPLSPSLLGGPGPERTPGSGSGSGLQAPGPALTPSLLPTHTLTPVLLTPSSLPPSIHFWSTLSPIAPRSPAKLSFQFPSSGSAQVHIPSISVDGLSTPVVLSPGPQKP
Conditions: protein: recombinant; tags: N-terminal GST; dsDNA, one strand shown. The essentials: as §1

In assay [3] the target is T3, GABPA (Homo sapiens, UniProt Q06546 1-454).
T3 sequence: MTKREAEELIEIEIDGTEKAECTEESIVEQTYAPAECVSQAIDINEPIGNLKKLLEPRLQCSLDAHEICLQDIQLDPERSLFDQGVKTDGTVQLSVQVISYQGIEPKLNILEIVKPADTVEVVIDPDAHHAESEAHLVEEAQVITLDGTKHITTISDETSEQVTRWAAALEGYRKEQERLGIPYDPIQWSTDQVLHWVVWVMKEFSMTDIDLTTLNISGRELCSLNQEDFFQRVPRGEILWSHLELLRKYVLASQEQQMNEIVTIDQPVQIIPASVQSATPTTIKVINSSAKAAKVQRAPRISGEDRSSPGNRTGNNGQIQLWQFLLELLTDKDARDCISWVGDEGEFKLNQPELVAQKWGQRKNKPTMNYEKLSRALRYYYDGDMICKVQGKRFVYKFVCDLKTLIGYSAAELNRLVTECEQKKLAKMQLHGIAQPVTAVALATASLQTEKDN
Conditions: protein: recombinant; tags: N-terminal GST; dsDNA, one strand shown. In outline: as §1

Assay [4] deals with T4, ERG (Homo sapiens, UniProt P11308 1-479).
T4 sequence: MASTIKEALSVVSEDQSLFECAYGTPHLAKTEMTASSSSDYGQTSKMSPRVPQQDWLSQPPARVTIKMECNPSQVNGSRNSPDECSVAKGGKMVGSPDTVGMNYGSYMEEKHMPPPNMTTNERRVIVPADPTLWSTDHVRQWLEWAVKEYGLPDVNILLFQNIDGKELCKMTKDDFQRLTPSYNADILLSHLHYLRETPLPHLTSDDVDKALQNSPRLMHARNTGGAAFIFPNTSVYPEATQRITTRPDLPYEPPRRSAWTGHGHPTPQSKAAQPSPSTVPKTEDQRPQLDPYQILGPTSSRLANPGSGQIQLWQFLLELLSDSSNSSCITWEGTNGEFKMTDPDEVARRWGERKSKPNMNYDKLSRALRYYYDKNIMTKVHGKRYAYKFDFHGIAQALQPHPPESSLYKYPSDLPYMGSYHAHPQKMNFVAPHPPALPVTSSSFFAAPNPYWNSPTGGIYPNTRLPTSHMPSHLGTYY
Conditions: protein: recombinant; tags: N-terminal GST; dsDNA, one strand shown. The essentials:
as §1

The target in assay [5] is ELF1 (Homo sapiens, UniProt P32519 1-619). The note with it: protein: recombinant; tags: N-terminal GST; dsDNA, one strand shown. In outline:
as §1

For assay [6], the target named is T5, EHF (Homo sapiens, UniProt Q9NZC4 1-300).
T5 sequence: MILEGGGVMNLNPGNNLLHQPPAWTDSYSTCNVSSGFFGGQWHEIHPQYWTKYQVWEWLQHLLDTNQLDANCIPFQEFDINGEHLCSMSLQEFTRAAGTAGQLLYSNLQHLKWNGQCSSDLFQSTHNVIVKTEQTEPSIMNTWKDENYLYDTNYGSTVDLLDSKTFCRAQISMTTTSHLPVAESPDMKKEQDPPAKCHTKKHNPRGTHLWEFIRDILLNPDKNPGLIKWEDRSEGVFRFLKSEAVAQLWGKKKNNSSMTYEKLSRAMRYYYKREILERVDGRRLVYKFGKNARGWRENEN
Conditions: protein: recombinant; tags: N-terminal GST; dsDNA, one strand shown. In outline:
as §1

Assay [7] concerns the target SPI1 (Homo sapiens, UniProt P17947 1-270). The note with it: protein: recombinant; tags: N-terminal GST; dsDNA, one strand shown. The essentials: as §1
For assay [8], the target named is T6, ELK3 (Homo sapiens, UniProt P41970 1-407).
T6 sequence: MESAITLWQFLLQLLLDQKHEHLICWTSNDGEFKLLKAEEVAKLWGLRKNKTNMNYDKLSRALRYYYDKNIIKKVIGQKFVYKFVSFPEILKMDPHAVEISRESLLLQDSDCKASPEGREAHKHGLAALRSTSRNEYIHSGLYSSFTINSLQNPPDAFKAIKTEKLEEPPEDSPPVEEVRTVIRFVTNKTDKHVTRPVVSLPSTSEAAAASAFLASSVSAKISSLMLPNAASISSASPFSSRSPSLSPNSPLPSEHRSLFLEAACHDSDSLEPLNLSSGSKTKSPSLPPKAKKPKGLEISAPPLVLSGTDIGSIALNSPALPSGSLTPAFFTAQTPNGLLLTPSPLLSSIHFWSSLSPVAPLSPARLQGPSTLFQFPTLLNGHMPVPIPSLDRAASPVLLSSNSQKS
The note with it: protein: recombinant; tags: N-terminal GST; dsDNA, one strand shown. The essentials:
as §1

Assay [9] has as its target T7, FEV (Homo sapiens, UniProt Q99581 1-238).
T7 sequence: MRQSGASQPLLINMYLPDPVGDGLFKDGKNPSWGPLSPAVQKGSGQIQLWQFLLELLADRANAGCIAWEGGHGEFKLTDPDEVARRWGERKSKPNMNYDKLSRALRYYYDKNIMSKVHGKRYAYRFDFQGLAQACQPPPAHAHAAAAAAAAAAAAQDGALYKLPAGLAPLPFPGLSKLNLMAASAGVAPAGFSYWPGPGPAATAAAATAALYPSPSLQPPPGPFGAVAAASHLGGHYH
Conditions: protein: recombinant; tags: N-terminal GST; dsDNA, one strand shown. In outline:
as §1

In assay [10] the target is ETV5 (Homo sapiens, UniProt P41161 1-510). The note with it: protein: recombinant; tags: N-terminal GST; dsDNA, one strand shown. The essentials: as §1
ETV5, sequence (P41161 whole entry): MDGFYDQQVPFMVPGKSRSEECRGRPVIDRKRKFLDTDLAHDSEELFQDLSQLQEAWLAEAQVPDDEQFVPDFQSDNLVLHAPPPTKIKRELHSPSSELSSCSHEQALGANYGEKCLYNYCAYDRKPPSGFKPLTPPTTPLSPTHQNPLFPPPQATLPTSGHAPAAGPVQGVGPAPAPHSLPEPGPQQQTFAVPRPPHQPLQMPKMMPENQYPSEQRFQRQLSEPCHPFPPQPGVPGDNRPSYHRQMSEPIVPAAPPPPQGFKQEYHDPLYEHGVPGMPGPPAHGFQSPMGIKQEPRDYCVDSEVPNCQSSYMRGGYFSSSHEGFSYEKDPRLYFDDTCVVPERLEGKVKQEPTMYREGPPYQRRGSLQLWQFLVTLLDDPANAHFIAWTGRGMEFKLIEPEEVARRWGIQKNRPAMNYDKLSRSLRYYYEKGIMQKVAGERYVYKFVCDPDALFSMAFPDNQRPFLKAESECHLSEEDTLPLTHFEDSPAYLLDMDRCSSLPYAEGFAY
The target of assay [11] is HSF1 (Homo sapiens, UniProt Q00613 1-529). Conditions: protein: recombinant; tags: N-terminal GST; chain copies: 3; dsDNA, one strand shown. In outline: as §1
HSF1, sequence (Q00613 whole entry): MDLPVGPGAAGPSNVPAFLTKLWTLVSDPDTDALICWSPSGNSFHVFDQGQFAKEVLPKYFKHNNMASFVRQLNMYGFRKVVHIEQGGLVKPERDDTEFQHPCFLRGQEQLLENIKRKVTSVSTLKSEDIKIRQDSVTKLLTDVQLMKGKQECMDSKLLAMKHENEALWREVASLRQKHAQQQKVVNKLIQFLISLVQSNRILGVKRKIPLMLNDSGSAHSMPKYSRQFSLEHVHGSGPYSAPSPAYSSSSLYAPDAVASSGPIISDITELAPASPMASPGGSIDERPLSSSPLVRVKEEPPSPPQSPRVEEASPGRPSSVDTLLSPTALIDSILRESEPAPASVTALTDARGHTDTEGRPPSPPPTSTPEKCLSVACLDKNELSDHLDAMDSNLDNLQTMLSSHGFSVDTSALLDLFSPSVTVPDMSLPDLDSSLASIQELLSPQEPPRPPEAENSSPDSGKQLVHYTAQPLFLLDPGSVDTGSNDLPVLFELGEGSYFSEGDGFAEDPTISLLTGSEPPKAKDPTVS
For assay [12], the target named is T8, SPIC (Homo sapiens, UniProt Q8N5J4 1-248).
T8 sequence: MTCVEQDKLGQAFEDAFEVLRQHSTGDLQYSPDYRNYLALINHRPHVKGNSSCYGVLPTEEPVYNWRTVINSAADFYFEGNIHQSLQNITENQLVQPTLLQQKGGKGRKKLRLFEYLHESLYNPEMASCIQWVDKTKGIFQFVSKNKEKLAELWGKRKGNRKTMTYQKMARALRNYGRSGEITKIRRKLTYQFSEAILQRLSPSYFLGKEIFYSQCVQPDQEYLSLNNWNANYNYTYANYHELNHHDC
The note with it: protein: recombinant; tags: N-terminal GST; dsDNA, one strand shown. The essentials: as §1

For assay [13], the target named is ELF4 (Homo sapiens, UniProt Q99607 1-663). Conditions: protein: recombinant; tags: N-terminal GST; dsDNA, one strand shown. The essentials:
as §1

Assay [14] has as its target T9, ELK4 (Homo sapiens, UniProt P28324-2 1-405).
T9 sequence: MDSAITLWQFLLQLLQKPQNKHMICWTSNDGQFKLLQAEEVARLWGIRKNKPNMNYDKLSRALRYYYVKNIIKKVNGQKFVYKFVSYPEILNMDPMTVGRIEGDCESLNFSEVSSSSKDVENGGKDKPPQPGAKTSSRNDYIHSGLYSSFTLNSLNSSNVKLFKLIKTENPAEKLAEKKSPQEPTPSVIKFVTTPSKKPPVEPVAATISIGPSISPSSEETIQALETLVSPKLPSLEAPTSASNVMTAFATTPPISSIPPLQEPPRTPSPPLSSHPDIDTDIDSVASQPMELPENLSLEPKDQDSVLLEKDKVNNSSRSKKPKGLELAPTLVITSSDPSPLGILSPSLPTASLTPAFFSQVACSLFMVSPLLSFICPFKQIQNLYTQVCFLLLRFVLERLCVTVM
The note with it: protein: recombinant; tags: N-terminal GST; dsDNA, one strand shown. In outline:
as §1

The target of assay [15] is T10, ETV2 (Homo sapiens, UniProt O00321 1-342).
T10 sequence: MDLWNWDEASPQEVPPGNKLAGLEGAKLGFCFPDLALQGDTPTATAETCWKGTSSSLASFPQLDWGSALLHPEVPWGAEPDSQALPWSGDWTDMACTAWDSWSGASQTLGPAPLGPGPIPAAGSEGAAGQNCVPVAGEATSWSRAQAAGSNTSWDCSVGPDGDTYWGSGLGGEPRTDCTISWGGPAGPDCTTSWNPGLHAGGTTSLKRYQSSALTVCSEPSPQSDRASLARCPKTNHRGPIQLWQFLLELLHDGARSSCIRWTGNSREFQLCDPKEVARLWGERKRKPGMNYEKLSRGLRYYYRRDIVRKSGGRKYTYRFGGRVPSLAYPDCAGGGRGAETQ
The note with it: protein: recombinant; tags: N-terminal GST; dsDNA, one strand shown. The essentials: as §1

For assay [16], the target named is T11, ELF3 (Homo sapiens, UniProt P78545 1-371).
T11 sequence: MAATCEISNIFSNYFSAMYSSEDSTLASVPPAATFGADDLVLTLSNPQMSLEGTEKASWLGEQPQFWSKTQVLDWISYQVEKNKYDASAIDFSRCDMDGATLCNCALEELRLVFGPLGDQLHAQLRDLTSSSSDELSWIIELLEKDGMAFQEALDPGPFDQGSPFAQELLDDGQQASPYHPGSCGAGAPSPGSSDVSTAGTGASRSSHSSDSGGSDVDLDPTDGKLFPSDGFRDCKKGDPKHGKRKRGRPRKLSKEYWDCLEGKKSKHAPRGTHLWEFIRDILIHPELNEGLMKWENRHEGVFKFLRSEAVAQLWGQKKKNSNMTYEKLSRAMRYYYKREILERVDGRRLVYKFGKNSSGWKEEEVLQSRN
The note with it: protein: recombinant; tags: N-terminal GST; dsDNA, one strand shown. In outline:
as §1

For assay [17], the target named is ETV1 (Homo sapiens, UniProt P50549 1-477). Conditions: protein: recombinant; tags: N-terminal GST; dsDNA, one strand shown. In outline: as §1
ETV1, sequence (P50549 whole entry): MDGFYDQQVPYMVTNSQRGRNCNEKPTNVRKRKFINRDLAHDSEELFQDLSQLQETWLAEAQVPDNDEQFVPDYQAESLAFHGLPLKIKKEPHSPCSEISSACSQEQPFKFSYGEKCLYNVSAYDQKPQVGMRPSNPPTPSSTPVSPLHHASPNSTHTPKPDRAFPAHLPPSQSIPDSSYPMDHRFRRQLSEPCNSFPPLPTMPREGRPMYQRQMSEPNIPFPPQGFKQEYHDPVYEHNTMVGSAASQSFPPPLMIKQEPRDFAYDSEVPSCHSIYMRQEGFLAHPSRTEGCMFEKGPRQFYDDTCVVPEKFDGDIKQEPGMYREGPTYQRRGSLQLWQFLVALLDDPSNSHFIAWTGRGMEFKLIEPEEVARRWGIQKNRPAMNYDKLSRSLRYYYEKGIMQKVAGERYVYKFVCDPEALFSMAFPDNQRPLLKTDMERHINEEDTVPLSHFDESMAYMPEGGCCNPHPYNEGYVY

ELF4, sequence (Q99607 whole entry): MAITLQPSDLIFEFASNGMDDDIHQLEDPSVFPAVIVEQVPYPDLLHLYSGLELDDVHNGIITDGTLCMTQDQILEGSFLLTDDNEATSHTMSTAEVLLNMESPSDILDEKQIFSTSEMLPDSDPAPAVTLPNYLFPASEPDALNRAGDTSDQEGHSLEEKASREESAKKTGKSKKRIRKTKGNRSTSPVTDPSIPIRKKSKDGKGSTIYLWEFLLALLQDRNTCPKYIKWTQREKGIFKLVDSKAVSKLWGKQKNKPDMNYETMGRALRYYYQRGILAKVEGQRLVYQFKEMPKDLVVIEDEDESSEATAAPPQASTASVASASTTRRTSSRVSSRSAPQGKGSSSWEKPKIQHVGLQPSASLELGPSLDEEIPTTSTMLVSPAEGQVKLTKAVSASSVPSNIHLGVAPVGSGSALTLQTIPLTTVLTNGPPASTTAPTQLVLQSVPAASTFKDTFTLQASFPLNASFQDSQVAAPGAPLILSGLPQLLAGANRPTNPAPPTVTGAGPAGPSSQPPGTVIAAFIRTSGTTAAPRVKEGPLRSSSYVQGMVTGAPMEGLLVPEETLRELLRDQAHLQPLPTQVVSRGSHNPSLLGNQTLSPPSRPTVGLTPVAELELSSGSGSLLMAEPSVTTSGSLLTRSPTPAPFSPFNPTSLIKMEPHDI
ELF1, sequence (P32519 whole entry): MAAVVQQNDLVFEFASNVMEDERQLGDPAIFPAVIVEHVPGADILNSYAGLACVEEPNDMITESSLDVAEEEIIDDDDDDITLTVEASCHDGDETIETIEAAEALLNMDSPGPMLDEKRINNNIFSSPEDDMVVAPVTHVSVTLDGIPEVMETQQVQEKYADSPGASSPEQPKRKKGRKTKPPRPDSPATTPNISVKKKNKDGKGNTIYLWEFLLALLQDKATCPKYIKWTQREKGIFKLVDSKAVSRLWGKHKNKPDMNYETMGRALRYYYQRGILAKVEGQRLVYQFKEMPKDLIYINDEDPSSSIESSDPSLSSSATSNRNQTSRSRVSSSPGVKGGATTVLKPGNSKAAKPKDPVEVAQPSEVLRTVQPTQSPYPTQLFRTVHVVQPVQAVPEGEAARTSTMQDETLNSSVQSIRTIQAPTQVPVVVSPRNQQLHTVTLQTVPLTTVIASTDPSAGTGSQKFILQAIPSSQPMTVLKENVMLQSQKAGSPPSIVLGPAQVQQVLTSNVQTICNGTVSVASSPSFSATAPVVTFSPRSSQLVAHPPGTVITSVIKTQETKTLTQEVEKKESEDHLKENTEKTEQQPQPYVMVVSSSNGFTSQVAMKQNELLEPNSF

On to CATGAA, for which the binding signal was 1.08 fold enrichment (6-mer frequency, TF over GST control) in assay [1]; 1.16 fold enrichment (6-mer frequency, TF over GST control) in assay [2]; 1.03 fold enrichment (6-mer frequency, TF over GST control) in [3]; 1.07 fold enrichment (6-mer frequency, TF over GST control) in [4]; 1.06 fold enrichment (6-mer frequency, TF over GST control) in [5]; 1.15 fold enrichment (6-mer frequency, TF over GST control) in [6]. The binding signal was 1.04 fold enrichment (6-mer frequency, TF over GST control) in assay [7]; 1.11 fold enrichment (6-mer frequency, TF over GST control) in assay [8]; 1.03 fold enrichment (6-mer frequency, TF over GST control) in [9]; 1.07 fold enrichment (6-mer frequency, TF over GST control) in assay [10]; 1.05 fold enrichment (6-mer frequency, TF over GST control) in assay [11]; 1.16 fold enrichment (6-mer frequency, TF over GST control) in assay [12]. The binding signal was 1.1 fold enrichment (6-mer frequency, TF over GST control) in assay [13]; 1.11 fold enrichment (6-mer frequency, TF over GST control) in assay [14]; 1.06 fold enrichment (6-mer frequency, TF over GST control) in assay [15]; 1.15 fold enrichment (6-mer frequency, TF over GST control) in [16]; 1.08 fold enrichment (6-mer frequency, TF over GST control) in assay [17].
